VLA-4 inh = inhibition in a human VLA-4 binding assay; 0.2% of 330,000 active; AID 2557; VLA-4 expressing cells, ligand binding flow cytometry; P13612; inhibition, % (about 7 µM as worked out from the volumes in the protocol)
LANA-H2A inh = blocks KSHV LANA binding to histone H2A/H2B | Q9QR71 | cell-free LANA-H2A/H2B peptide, fluorescence polarization | inhibition, % (test concentration not listed) | 0.6% of 320,000 active; in the data active = inhibition mostly above about 10%, no sharp cut-off; inactive = mostly below about 6.7%
GRK2 aptamer HTS = human GRK2 inhibition via aptamer displacement | P25098 | inhibition of aptamer binding, % at 10 µM | 0.59% of 330,000 active | bead flow cytometry, FAM-aptamer displacement from GRK2;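 active = inhibition of aptamer binding above 40%, roughly 3 SD of noise, on plates passing a quality check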;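 note: median bead fluorescence of bound FAM aptamer so fluorescent compounds give negative values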
HDAC3 inhib = inhibitors of human histone deacetylase 3; O15379; recombinant HDAC3, fluorogenic peptide/trypsin coupled, fluorescence; inhibition, % at 8.3 µM; 0.15% of 320,000 active; AID 2718; in the data active = inhibition above about 26%, passing the limit was not always enough; inconclusive = no clear call, values can overlap the other calls
PKD1 kinase inh = PKD1 (human) kinase inhibition; PKD1 kinase fluorescence polarization assay; inhibition, % (concentration not given with the values); 0.056% of 200,000 active
Pemphigus Ab inh = blocks pemphigus antibody binding to human desmoglein-3; P32926; DSG3-coupled beads, scFv-anti-DSG3-GFP binding, flow cytometry; active compounds read low; binding (percent of control), % at 10 µM; 0.48% of 310,000 active; AID 588358;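 active = binding more than 3 SD below its plate's average and above zero; inconclusive = below that plate limit but binding exactly zero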;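 note: hits lower antibody fragment binding to DSG3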
Target sequence (P32926 whole entry, looked up, the tested form may be a part): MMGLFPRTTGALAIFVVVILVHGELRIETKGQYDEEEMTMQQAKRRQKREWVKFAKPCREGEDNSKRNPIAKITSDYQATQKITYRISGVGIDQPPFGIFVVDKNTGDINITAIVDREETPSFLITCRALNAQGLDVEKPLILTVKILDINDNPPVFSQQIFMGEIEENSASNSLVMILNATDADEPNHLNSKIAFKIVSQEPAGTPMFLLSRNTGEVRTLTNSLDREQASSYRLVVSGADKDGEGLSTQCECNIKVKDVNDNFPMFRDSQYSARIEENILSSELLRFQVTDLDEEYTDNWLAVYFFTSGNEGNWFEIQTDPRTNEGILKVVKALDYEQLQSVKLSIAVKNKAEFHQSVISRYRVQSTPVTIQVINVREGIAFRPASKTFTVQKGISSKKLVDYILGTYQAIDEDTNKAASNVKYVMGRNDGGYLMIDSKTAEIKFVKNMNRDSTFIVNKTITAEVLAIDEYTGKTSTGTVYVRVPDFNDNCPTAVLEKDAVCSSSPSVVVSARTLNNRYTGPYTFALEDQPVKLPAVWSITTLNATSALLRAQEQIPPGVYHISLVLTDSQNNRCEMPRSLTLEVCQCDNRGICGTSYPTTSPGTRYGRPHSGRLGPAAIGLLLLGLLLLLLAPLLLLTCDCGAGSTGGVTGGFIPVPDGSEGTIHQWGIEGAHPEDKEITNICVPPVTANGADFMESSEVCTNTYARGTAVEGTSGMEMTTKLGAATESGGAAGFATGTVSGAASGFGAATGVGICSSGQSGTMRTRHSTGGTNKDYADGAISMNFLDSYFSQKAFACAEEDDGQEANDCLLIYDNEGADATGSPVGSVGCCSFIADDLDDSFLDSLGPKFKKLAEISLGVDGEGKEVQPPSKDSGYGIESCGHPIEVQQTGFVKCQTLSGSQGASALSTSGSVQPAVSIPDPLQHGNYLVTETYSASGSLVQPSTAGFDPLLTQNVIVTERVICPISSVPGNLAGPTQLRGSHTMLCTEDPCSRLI
GRK2 CP1 = human GRK2 inhibition confirmation, cherry pick 1; 4% of 2,000 active; bead-bound GRK2, FAM-aptamer displacement, flow cytometry; aptamer displacement, % at 10 µM; shares compounds with GRK2 aptamer HTS; AID 504451;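 active = aptamer displacement above 40%, near three times the noise of non-fluorescent compounds, on plates passing quality checks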;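 note: negative values mostly reflect intrinsic compound fluorescence rather than true enhancement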
FAM quench CP1 = quenches fluorescent RNA aptamer, GRK2 hit artifact; shares compounds with GRK2 aptamer HTS; Carboxyfluorescein RNA aptamer on beads, flow cytometry quenching; active compounds read low; fluorescence response (% of DMSO), % at 10 µM; 2,000 tested, under 10 active; AID 504580;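 active = compounds that quench the bead-bound fluorescent RNA probe, cutting fluorescence to under half of the solvent control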;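 note: counterscreen run without GRK2 so only probe quenching by compound is measured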
GRK2 confirm 2 = confirmation of human GRK2 inhibitors binding RNA aptamer site. inhibition of aptamer binding, % at 10 µM. 360 tested, under 10 active. shares compounds with GRK2 aptamer HTS. bead-bound GRK2, FAM-aptamer displacement, flow cytometry;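 active = inhibition of aptamer binding above 40%, about triple the noise seen with nonglowing compounds, on plates passing quality control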;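 note: negative values mostly come from compounds that fluoresce themselves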
FAM quench CP2 = quenches fluorescent RNA aptamer, GRK2 hit artifact; shares compounds with GRK2 aptamer HTS; carboxyfluorescein RNA aptamer beads, flow cytometry quenching; active compounds read low; fluorescence response vs DMSO, % at 10 µM; 360 tested, under 10 active;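 active = response vs DMSO under 50%, meaning signal dropped by over half, treated as fluorescence quencher; inconclusive = no clear call, values can overlap the other calls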;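 note: labelled aptamer on streptavidin beads without GRK2 as a quench counter-screen; 100% = bead fluorescence of DMSO wells and lower means quenching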
* = called active by the depositor; ? = inconclusive; . = no result given. The list is not random: actives were taken first. Their share in the collection is about 1.8%. Cut-off read from the data, not from the text of the source, unless noted: active = inhibition above about 50%; inactive = the rest.

SMILES	VLA-4 inh	LANA-H2A inh	GRK2 aptamer HTS	HDAC3 inhib	PKD1 kinase inh	Pemphigus Ab inh	GRK2 CP1	FAM quench CP1	others
C/C=C(/C)C(=O)OC1c2c(ccc3ccc(=O)oc23)OC(C)(C)C1OC(=O)/C(C)=C\C (stereo unspecified)	2	4	70*	0	11	102	-2	100
Cc1cccc(/N=C/C2=C(O)CC(C)(C)CC2=O)n1	7	1	2	2	.	.	.	.
CCOC(=O)C1(CCc2ccccc2)CCN(C(=O)CN2C(=O)CSC2=O)CC1	-4	-2	92*	-3	-4	99	-5	99
CCN(CC)C(=O)[C@H]1CC(CC(=O)NC/C=C(\C)CCC=C(C)C)C(=O)N2CCc3c([nH]c4ccccc34)[C@]12C (stereo partly specified)	-9	4	3	25	.	103	.	.
Cc1nc(Cl)sc1C(=O)Nc1cccc(Cl)c1	-2	-8	0	-1	.	110	.	.
COc1ccc(S(=O)(=O)N2CCCC(C(=O)NCC3CCCO3)C2)cc1C (stereo unspecified)	5	2	0	-3	.	101	.	.
CN1CCN(C(=O)/C=C/c2ccc(Cl)cc2)CC1	7	4	1	-2	0	102	.	.
COc1cccc(C(=O)Oc2ccc3ccc(=O)oc3c2)c1	0	4	0	-7	.	89	.	.
Cc1ccc(-c2c(C#N)c(N)n(-c3ccc(C)cc3)c(=O)c2C#N)cc1	19	-8	42*	-1	-3	.	-7	129
CC(C)CCNC(=O)C1CCN(S(=O)(=O)c2ccc(-n3cnnn3)cc2)CC1	8	-5	0	1	.	95	.	.
CC(C)(C)S(=O)(=O)c1ccc(S(=O)(=O)C(C)(C)C)s1	4	-1	0	-5	-13	.	.	.
COCCN(Cc1ccccc1)C(=O)Cc1ccc(OC)c(S(=O)(=O)N2CCOCC2)c1	-2	2	0	1	.	103	.	.
O=S(=O)(Oc1ccc(C(=S)N2CCOCC2)cc1)c1ccc(Cl)cc1	-11	-23	99*	-2	.	104	3	91
O=C(CSc1nc2ccccc2[nH]1)N1CCN(S(=O)(=O)c2ccc(Cl)cc2)CC1	0	-3	45*	-4	-3	101	2	96
CC(CCC(=O)O)C1CC[C@@]2(C)C3C(=O)CC4C(C)(C)C(O)CC[C@]4(C)C3C(=O)C[C@]12C (stereo partly specified)	-4	6	44*	1	.	108	1	98
CCCC(=O)Nc1sc(Cc2ccccc2)c(C)c1C(N)=O	-6	0	0	4	-5	115	.	.
Cc1nn(-c2ccccc2)nc1C(=O)Nc1cccc(C(=O)NC2CC2)c1	.	.	.	.	.	106	.	.
C[C@@H]1CN([C@H](C)CO)C(=O)c2cc(NC(=O)Nc3ccc(C(F)(F)F)cc3)ccc2O[C@H]1CN(C)C(=O)Nc1ccc(F)cc1	.	.	.	.	.	100	.	.
Cc1oc(-c2cccc(Cl)c2)nc1CN1CCC(C(=O)NCc2ccco2)CC1	9	8	0	-1	-5	116	.	.
Cc1cccc(C)c1NC(=O)CSc1nnc(-c2ccco2)c(-c2ccco2)n1	21	6	47*	4	22	94	14	100
O=S(=O)(Nc1cc(Sc2cccc3cccnc23)c(O)c2ccccc12)c1ccc(F)cc1	1	4	42*	10	0	.	3	97
COc1ccc(N(CC(=O)NC2CCCC2)S(=O)(=O)c2c(C)[nH]c(=O)[nH]c2=O)cc1	14	-2	23	-1	1	101	4	97
COc1ccc(-c2cccc3c2NC(=O)C3=O)cc1OC	14	.	4	.	.	101	.	.
Cc1[nH]n(-c2ccccc2)c(=O)c1N=Nc1ccc2c(c1)OCO2	0	2	0	0	-3	106	.	.
CC(=O)c1cn(CC(=O)Nc2ccccc2C)c2ccccc12	13	-6	1	-2	-7	105	.	.
SMILES	VLA-4 inh	LANA-H2A inh	GRK2 aptamer HTS	HDAC3 inhib	PKD1 kinase inh	Pemphigus Ab inh	GRK2 CP1	FAM quench CP1	others
O=C1COc2ccc(C(=O)COC(=O)/C=C/c3ccc(Br)o3)cc2N1	-36	-9	57*	4	.	92	2	93
O=C(O)c1ccc(N/N=C/c2c[nH]c3ccccc23)cc1	10	-6	3	-5	.	111	.	.
CC(Oc1ccc([N+](=O)[O-])cc1Cl)C(=O)Nc1ccc(C(N)=O)cc1 (stereo unspecified)	4	6	95*	0	2	99	3	102
CCCCCCn1c(CN2CCCCC2CC)nc2c1c(=O)n(C)c(=O)n2C (stereo unspecified)	-2	2	3	.	-9	91	-17	91
COc1ccc(NC(=O)C(=O)N2N=C3CCCCC3C2(O)C(F)(F)F)cc1 (stereo unspecified)	-2	0	41*	-13	-8	95	.	.	GRK2 confirm 2=9;FAM quench CP2=109
CC(=O)N1N=C(c2cccs2)CC1c1cccs1 (stereo unspecified)	-2	0	0	-9	4	104	.	.
CC(=O)N(Cc1ccccc1)Cc1nc2sc(C)c(C)c2c(=O)[nH]1	2	0	4	2	-3	101	.	.
CC(=O)Nc1ccc(C2=CC(=O)CC(C)(C)C2)cc1	9	5	0	2	.	96	.	.
CS(=O)(=O)c1ccc(SCC(=O)NC2CCS(=O)(=O)C2)c([N+](=O)[O-])c1 (stereo unspecified)	-3	2	2	2	-9	101	.	.
C=CCc1c(C)nc(-c2ccccc2)nc1Nc1ccc(O)cc1	10	1	100*	7	16	99	.	.	GRK2 confirm 2=-7;FAM quench CP2=100
Cc1ccc(S(=O)(=O)N2CCN(C(=O)c3sccc3-c3ccccc3)CC2)cc1	-2	-3	12	13	.	103	.	.
COCCn1nnnc1C(c1cccc(OC)c1OC)N1CCN(C(=O)c2ccco2)CC1 (stereo unspecified)	2	-1	100*	5	.	.	1	102
NS(=O)(=O)c1ccc(CCNC(=O)c2cnc(Cl)c(Cl)c2)cc1	1	-2	2	-4	.	108	.	.
O=[N+]([O-])c1ccc2nc(SCc3cn4cccnc4n3)[nH]c2c1	1	4	89*	.	.	87	-1	99
CSc1ccc(/C=N/NC(=O)c2ccccc2Cl)cc1	8	2	2	9	9	95	.	.
NC(=O)c1ccc(NC(=O)COC(=O)c2cc3c(s2)CCC3)cc1	-14	-2	52*	4	.	115	25	101
O=C(COC(=O)c1ccc(O)cc1)NCC1COc2ccccc2O1 (stereo unspecified)	-13	0	2	4	.	98	.	.

Screening data deposited in PubChem by several laboratories.
